Assay outcomes as filed in PubChem BioAssay.
Compounds with a hit are over-represented: about 6.2% of the library has one in this group of screens.
KB-3-1 cytotox = KB-3-1 parental cell cytotoxicity. KB-3-1 viability, CellTiter-Glo ATP luminescence, 72 h. hit rate 1.4% among 400,000. Potency, µM (highest dose often 46.1 µM), hits mostly cytotoxic. AID 1347075; further: nearly all actives have a fitted effect of over 60% in size
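Cells are dispensed, compounds pinned in, plates held at 37 °C for 72 h, then CellTiter-Glo is added and luminescence read after 10 minutes. Cell line: parental KB-3-1 in phenol-red-free DMEM, 10% FBS.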
KB-V1 cytotox = kills drug-selected multidrug resistant KB-V1 cells; Potency, µM (highest dose often 46.1 µM), most hits filed as cytotoxic; KB-V1 MDR cells viability, CellTiter-Glo, 72 h; hit rate 3.4% among 400,000; further: nearly all actives have a fitted effect of over 60% in size
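Potencies derive from concentration-effect curves fitted to normalized luminescence (CellTiter-Glo) of KB-V1 cells treated for 72 h at 37 degrees C in phenol-red-free DMEM containing 10% FBS.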
HT1080-NT tox = kills 2HG-producing HT-1080-NT fibrosarcoma cells; HT-1080-NT fibrosarcoma viability, CellTiter-Glo ATP luminescence, 48 h; Potency, µM (doses to about 46.1 µM), most hits filed as cytotoxic; hit rate 1.6% among 360,000; AID 686970;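 further: NT is the 2HG producing partner of a matched IDH1 knockdown line; nearly all actives have a fitted effect of over 55% in size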
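Viability by CellTiter-Glo luminescence after 48 h compound exposure at 37C of HT-1080-NT cells (750/well, RPMI, 5% FBS). % activity scaled between DMSO wells and medium-only wells, then curve-fitted and categorized by curve class.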
ATXN2 expr inh = inhibitors of ATXN2 expression; HEK-293 ATXN2-luciferase reporter, luminescence, 24 h; Potency, µM (titrated, usually from 57 µM), hits mostly inhibitors; hit rate 0.72% among 360,000; further: nearly all actives have a fitted effect of over 55% in size
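qHTS (up to 57 uM final) was run with 24 h compound exposure of reporter cells at 37 °C. Each well was multiplexed: SteadyGlo luminescence measured ATXN2-luciferase expression after a fluorogenic Gly-Phe-AFC viability readout (25 uM final).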
ATXN viability = reduces viability in counter-screen for ATXN expression inhibitors | S2 cells (HEK-293 line with an ATXN2-luciferase reporter) viability, CellTiter-Fluor protease fluorescence, 24 h | Potency, µM (doses to about 56.7 µM), usual class: cytotoxic | hit rate 0.49% among 400,000 | AID 651635; further: nearly all actives have a fitted effect of over 40% in size
HT1080 IDH1KD tx = HT-1080 IDH1 knockdown cell toxicity (counter line) | HT-1080 IDH1 knockdown viability, ATP luminescence, 48 h | Potency, µM (doses to about 46.1 µM), usual class: cytotoxic | hit rate 2% among 360,000
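Luminescent ATP read-out (CellTiter-Glo, 10 min at room temperature) after 48 h compound exposure at 37 °C gave viability of IDH1-knockdown HT-1080 cells. Activity was normalised to DMSO and cell-free wells, then fitted as concentration-response curves.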
A number is an active result; . = inactive; ? = inconclusive; / = not tested or not shown. The call rests on the fitted dose curve; in most records, active means well fitted curve in the direction sought with a large enough effect; inconclusive means small, poorly fitted or top-dose-only effect, or another doubt; inactive means no such curve, though single readings can be large; an effect the other way counts as inactive or inconclusive.

SMILES | KB-3-1 cytotox | KB-V1 cytotox | HT1080-NT tox | ATXN2 expr inh | ATXN viability | HT1080 IDH1KD tx
COc1cc2nc(C#N)nc(N)c2cc1OC | / | / | . | / | / | .
CCOc1ccc(C2CC(=O)Nc3nc(SCc4ccccc4C)[nH]c(=O)c32)cc1OC (stereo not given) | . | . | / | . | . | /
Cc1ccc(S(=O)(=O)c2nc(-c3cccs3)oc2SCc2ccc(F)cc2)cc1 | . | . | / | . | ? | /
Nc1nc(Nc2ccc(Cl)cc2)nc(NCc2ccco2)c1[N+](=O)[O-] | . | 16µM | ? | . | . | 18µM
Cc1ccc(CSc2ccc3nnc(-c4cccnc4)n3n2)cc1 | . | ? | . | . | . | .
O=C(Nc1ccc(Cl)cc1)Nc1nnc(CSCc2ccccc2)s1 | . | 20.6µM | . | . | . | .
COCCN1Cc2cccc(C(=O)Nc3cccc(-c4nc5ccccc5[nH]4)c3)c2C1=O | ? | 10.3µM | . | ? | ? | 16.4µM
CC1Cc2ccccc2N1C(=O)c1ccc(N2CCCCC2)c([N+](=O)[O-])c1 (stereo not given) | . | 13µM | . | . | . | .
CN1CCc2c(OCC(=O)N3N=C(c4cccs4)CC3c3ccc(F)cc3)cccc2C1=O (stereo not given) | ? | . | 23.1µM | . | . | ?
C=CCNC1=C2C[C@@H](C)C[C@H](OC)[C@@H](O)[C@@H](C)C=C(C)[C@H](OC(N)=O)[C@@H](OC)C=CC=C(C)C(=O)NC(=CC1=O)C2=O | / | / | / | 1.1µM | / | /
CCCCn1cnc2c(sc3nc4c(cc32)CSC(C)(C)C4)c1=O | . | 21µM | . | . | . | .
NS(=O)(=O)c1ccc(N2N=C(c3ccc(Br)cc3)CC2c2ccc(F)cc2)cc1 (stereo not given) | ? | ? | 6.51µM | ? | / | 11.6µM
CC(=O)Nc1cccc(OCc2cccc([N+](=O)[O-])c2)c1 | ? | 13µM | . | . | ? | .
Nc1c(C(=O)N/N=C/c2ccc([N+](=O)[O-])cc2)cnn1-c1ccccc1 | . | . | . | . | . | .
CCN(CC)CCNC(=O)c1ccc2c(c1NCCO)C(=O)c1ccccc1C2=O | ? | 7.3µM | ? | / | 7.9µM | ?
CCOc1cc(C(=O)N/N=C/C(Br)=C/c2ccccc2)cc(OCC)c1OCC | ? | ? | 3.7µM | . | ? | 2.1µM
Cc1ccnc2cc(Cl)cc(Cl)c12 | . | . | / | / | / | /
COc1ccccc1N1CCN(/N=C/c2ccc(Cl)c([N+](=O)[O-])c2)CC1 | . | . | . | / | . | .
CN(C(=O)c1ccc(-c2nn(C)c(=O)c3ccccc23)cc1)C1CCCCC1 | 18µM | 4.1µM | . | . | . | .
c1ccc(Nc2c(-c3c[nH]c4ccccc34)nc3ccccn23)cc1 | . | . | / | . | . | /
COc1cc(CNn2nnnc2N)ccc1OCc1c(Cl)cccc1Cl | 16µM | 15µM | . | . | . | .
COc1cc(/C=C2\CCC/C(=C\c3ccc(O)c(OC)c3)C2=O)ccc1O | ? | ? | 18.4µM | ? | / | 5.8µM
FC(F)(F)c1cc(-c2ccccc2)nc2cc(-c3ccccc3)nn12 | . | . | / | . | . | /
Cc1cc(C)n2ncc(-c3cccc(Br)c3)c2n1 | . | . | . | . | . | .
CC(C)(C)c1ccc(-c2noc(CCC(N)=O)n2)cc1 | . | . | . | 0.316µM | . | .
SMILES | KB-3-1 cytotox | KB-V1 cytotox | HT1080-NT tox | ATXN2 expr inh | ATXN viability | HT1080 IDH1KD tx
c1ccc2c(C3=NNC(=NC4CC4)SC3)c[nH]c2c1 | . | . | . | 18µM | . | .
CC1CCN(S(=O)(=O)c2cn(CC(=O)N3CC(C)CC(C)C3)c(=O)c3ccccc23)CC1 (stereo not given) | . | 1.3µM | . | . | . | .
COc1cccc(CN(Cc2ccco2)C(c2ccc(F)cc2)c2nnnn2C(C)(C)C)c1 (stereo not given) | ? | ? | . | ? | . | .
CN(C)CC/C=C1/c2ccccc2CSc2ccccc21 | / | / | / | / | . | /
Cc1cccc(N2CCN(C(=O)NCc3ccc(Cl)cc3)CC2)c1 | 23µM | 8.2µM | ? | . | . | ?
CCc1cc(-c2[nH]ncc2-c2ccc(OC)cc2)c(O)cc1O | ? | ? | ? | ? | . | ?
CCCCCCCCOC(=O)c1c(CSC(=N)N)n(C)c2cc(Br)c(OC(C)=O)cc12 | . | ? | ? | / | 31.6µM | ?
CN(C)Cc1csc(NC(=O)Nc2cccc(C(F)(F)F)c2)n1 | . | . | ? | . | . | ?
COc1ccc(-c2csc(C(C)(O)c3ccccc3)n2)cc1OC (stereo not given) | ? | 23µM | . | . | . | .
CCc1cc(=O)oc2cc(C)cc(O)c12 | . | . | . | . | / | .
COc1ccc(Cn2c(C(=O)O)c(CNCC(C)c3ccccc3)c3ccc(OC)cc32)cc1 (stereo not given) | ? | . | / | . | ? | /
COc1ccc(Nc2nc(C)nc3c2oc2ccccc23)c(OC)c1 | . | . | 18µM | . | . | 29µM
O=C(Nc1ccc(F)cc1)c1ccccc1Oc1ccc(C(F)(F)F)cc1[N+](=O)[O-] | . | 16µM | ? | . | ? | ?
O=C(NC1CCCCC1)C(c1cccc2ccccc12)n1c(=O)c(-c2cc3ccccc3[nH]2)nc2ccccc21 (stereo not given) | . | . | 20.6µM | / | / | 18.4µM
CCc1cc[n+](CC(=O)c2ccc(F)cc2)cc1C(=O)O | . | . | / | / | / | /
Oc1ccc(CN2CCN(Cc3ccccc3)CC2)c2cccnc12 | ? | . | ? | . | . | .
COc1cc(/C=C/[N+](=O)[O-])ccc1OCc1cccc(C(=O)O)c1 | . | . | ? | 28µM | ? | ?
Cc1ccc2c(c1)-c1nc(-c3ccccc3)cc(-c3ccccc3)c1CO2 | . | . | / | . | . | /
O=C1NC(=O)C(=Cc2ccc(-c3ccc(F)cc3)o2)S1 | / | / | / | . | / | /
CCCc1cc(=O)oc2cc(C)cc(O)c12 | 14.6µM | 13µM | . | . | . | .
COc1cc(CNc2ccc(O)cc2)cc(Br)c1OCc1ccccc1 | . | . | ? | / | . | .
N#Cc1c(OCC(=O)c2ccccc2)nc2c(c1-c1ccco1)CCc1ccccc1-2 | . | 8.2µM | . | . | ? | .
Brc1ccc(OCc2nc(-c3ccccn3)n[nH]2)cc1 | . | . | . | . | . | ?
CCn1c(C(=O)N2CCCC(C(=O)NCCc3ccc(C)cc3)C2)cc2sccc21 (stereo not given) | ? | 16µM | ? | ? | ? | ?
CCCCN1CCCc2cc(CN(CCCN3CCOCC3)C(=O)Nc3ccc(CC)cc3)ccc21 | . | . | / | . | . | /
CCOC(=O)c1c(NC(=O)CC2SC(=NC)N(C)C2=O)sc(C)c1C (stereo not given) | . | 10µM | . | . | . | .
Cc1cccc(NC(=S)N(CCN(C)C)Cc2cc3cccc(C)c3[nH]c2=O)c1 | . | 16.4µM | . | . | . | .
CCCCNC(=O)C(=O)Nc1ccc2c(c1)N(S(=O)(=O)c1cccs1)CCC2 | 2.1µM | 2.3µM | ? | / | ? | 8.2µM
